# According to the supplement of paper PMC7366291:
# Structures can show the parent of a compound that is named as a salt. ± gives the standard deviation or the standard deviation of the averaged measurements.
# Experiments:
# Details in all cases: 25 µM; exposure: 24-48 hpf
# [1] = test system: Danio rerio Tg(wt1b:EGFP) embryo, pronephros; assay: glomerular separation, fold change vs DMSO control; higher = glomeruli further apart (abnormal)
# Outline: (§1)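 From 24 to 48 hpf, at 28.5°C, dechorionated Tg(wt1b:EGFP) zebrafish embryos sat in HEPES-buffered E3 with 0.003% PTU carrying 25 μM compound and 0.5% DMSO. Their pronephroi were imaged dorsally in 96-well plates filled with agarose, using 470 nm light and 10 z-slices. A Fiji macro measured distances and angles between 16 reference points that were set manually on maximum projections, and any value more than 2 SD from its feature mean was excluded. Features are expressed as fold change relative to the mean of DMSO-treated embryos imaged on the same day.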
# [2] = test system: Danio rerio Tg(wt1b:EGFP) embryo, pronephros; assay: glomerular width (mean of left and right), fold change vs DMSO control; higher = wider glomerulus
# Outline: as §1
# [3] = test system: Danio rerio Tg(wt1b:EGFP) embryo, pronephros; assay: fraction of imaged embryos annotated as normal kidney; higher = less nephrotoxic; extreme values may be limits of the assay
# Outline: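 Embryos of the Tg(wt1b:EGFP) zebrafish line were dechorionated and held in 12-well plates with 25 μM compound in 0.5% DMSO and 5 mM HEPES-buffered E3 containing 0.003% PTU, from 24 to 48 hpf at 28.5°C. Larvae were then anaesthetised with tricaine, set dorsal side up in agarose-filled 96-well plates, and their pronephroi imaged by widefield fluorescence at 470 nm over 10 z-slices. Each value is the fraction of embryos per treatment placed in the normal-kidney category after manual annotation of maximum projections.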
# [4] = test system: Danio rerio Tg(wt1b:EGFP) embryo, pronephros; assay: pronephric angle neck segment to proximal convoluted tubule (mean of left and right), fold change vs DMSO control; higher = larger pronephric angle
# Outline: as §1
SMILES,glomerular separation [1],glomerular width [2],fraction of imaged embryos annotated as normal kidney [3],pronephric angle neck segment [4]
CCC1(C)CC(=O)NC(=O)C1 [Bemegride],0.891 ± 0.28,0.997 ± 0.013,0.75,0.968 ± 0.027
CN[C@@H]1[C@@H](O)[C@@H](O[C@@H]2[C@@H](O)[C@H](O[C@H]3O[C@H](CN)CC[C@H]3N)[C@@H](N)C[C@H]2N)OC[C@]1(C)O.CN[C@@H]1[C@@H](O)[C@@H](O[C@@H]2[C@@H](O)[C@H](O[C@H]3O[C@H]([C@@H](C)N)CC[C@H]3N)[C@@H](N)C[C@H]2N)OC[C@]1(C)O.CN[C@@H]1[C@@H](O)[C@@H](O[C@@H]2[C@@H](O)[C@H](O[C@H]3O[C@H]([C@@H](C)NC)CC[C@H]3N)[C@@H](N)C[C@H]2N)OC[C@]1(C)O [Gentamicine sulfate],0.941 ± 0.25,1.02 ± 0.024,0.667,1.01 ± 0.029
c1ccc2c(c1)Nc1ccccc1S2 [Phenothiazine],1.35 ± 0.6,0.851 ± 0.062,0.75,1.101 ± 0.002
CC(O)(CS(=O)(=O)c1ccc(F)cc1)C(=O)Nc1ccc(C#N)c(C(F)(F)F)c1 (stereo unspecified) [Bicalutamide],1.14 ± 0.56,1.04 ± 0.023,0.75,0.971 ± 0.002
CC(C)(C)NCC(O)c1ccccc1Cl (stereo unspecified) [Tulobuterol],1.02 ± 0.37,0.9779 ± 0.007,0.917,1.01 ± 0.039
CN1C(=O)CCS(=O)(=O)C1c1ccc(Cl)cc1 (stereo unspecified) [Chlormezanone],1.15 ± 0.46,1.05 ± 0.11,0.545,0.989 ± 0.059
C[C@]12Cc3c[nH]nc3C[C@@H]1CC[C@@H]1[C@@H]2CC[C@@]2(C)[C@H]1CC[C@]2(C)O [Stanozolol],1.31 ± 0.44,1.03 ± 0.076,0.75,1.01 ± 0.085
C=CCN1CC[C@]23c4c5ccc(O)c4O[C@H]2C(=O)CC[C@@]3(O)[C@H]1C5 [Naloxone hydrochloride],0.981 ± 0.33,1.01 ± 0.055,0.833,1.05 ± 0.017
O=c1[nH]c2ccccc2n1CCCN1CCC(n2c(=O)[nH]c3cc(Cl)ccc32)CC1 [Domperidone],0.857 ± 0.34,1.03 ± 0.08,0.818,0.963 ± 0.041
CCCC(C)(COC(N)=O)COC(=O)NC(C)C (stereo unspecified) [Carisoprodol],0.877 ± 0.24,1.14 ± 0.026,1,0.938 ± 0.022
CO[C@]12C[C@@H](COC(=O)c3cncc(Br)c3)CN(C)[C@@H]1Cc1cn(C)c3cccc2c13 [Nicergoline],1.02 ± 0.39,1.02 ± 0.037,1,0.966 ± 0.028
O=c1[nH]c2ccccc2n1C1CCN(CCCC(c2ccc(F)cc2)c2ccc(F)cc2)CC1 [Pimozide],4.46 ± 1.6,0.673 ± 0.02,0,0.976 ± 0.099
CN(C)C(=O)Oc1cccc([N+](C)(C)C)c1 [Neostigmine bromide],0.984 ± 0.28,0.859 ± 0.034,0.667,1.09 ± 0.053
O=P1(N(CCCl)CCCl)NCCCO1 (stereo unspecified) [Cyclophosphamide],0.894 ± 0.2,0.913 ± 0.0021,0.75,1.09 ± 0.028
CN[C@@H]1C[C@@H](c2ccc(Cl)c(Cl)c2)c2ccccc21 [Indatraline hydrochloride],0.788 ± 0.28,1.04 ± 0.011,0.833,0.9756 ± 0.0089
CN1[C@@H]2CC[C@H]1C[C@@H](OC(=O)C(CO)c1ccccc1)C2 (stereo partly specified) [Atropine sulfate monohydrate],1.25 ± 0.3,1.04 ± 0.011,1,1 ± 0.063
C(#CCN1CCCC1)CN1CCCC1 [Tremorine dihydrochloride],1.25 ± 0.52,0.9472 ± 0.008,0.75,1.03 ± 0.015
"NCC(O)c1ccc(O)cc1 (racemic) [(+,-)-Octopamine hydrochloride]",0.97 ± 0.66,0.94 ± 0.042,0.909,0.987 ± 0.059
C#C[C@]1(O)CC[C@H]2[C@@H]3CCC4=CC(=O)CC[C@]4(C)[C@H]3CC[C@@]21C [Ethisterone],0.918 ± 0.23,1.06 ± 0.071,0.909,1.065 ± 0.002
CCC1=C[C@H]2CN3CCc4c([nH]c5ccccc45)[C@](C(=O)OC)(C2)[C@H]13 [Catharanthine],0.982 ± 0.32,1.07 ± 0.1,0.833,1 ± 0.032
CC(CCc1ccccc1)NC(C)C(O)c1ccc(O)cc1 (stereo unspecified) [Nylidrin],0.871 ± 0.34,1.02 ± 0.035,0.917,1 ± 0.02
C#CCN(C)[C@H](C)Cc1ccccc1 [Selegiline hydrochloride],0.996 ± 0.51,0.969 ± 0.055,0.75,0.98 ± 0.017
O=P1(NCCCl)OCCCN1CCCl (stereo unspecified) [Ifosfamide],1.05 ± 0.39,0.999 ± 0.045,0.833,1.06 ± 0.023
C=CC[C@]1(O)CC[C@H]2[C@@H]3CCC4=CC(=O)CCC4=C3C=C[C@@]21C [Altrenogest],1.44 ± 0.77,1.07 ± 0.0053,0.333,0.981 ± 0.072
CCC(=O)O[C@@](Cc1ccccc1)(c1ccccc1)[C@@H](C)CN(C)C [Levopropoxyphene napsylate],1.29 ± 0.53,1.05 ± 0.037,0.909,0.996 ± 0.044
CCN(C)C(=O)Oc1cccc([C@H](C)N(C)C)c1 [Rivastigmine],1.1 ± 0.33,0.8935 ± 0.007,0.917,0.9906 ± 0.0047
C[N+]12CCC(CC1)C(OC(=O)C(O)(c1ccccc1)c1ccccc1)C2 (stereo unspecified) [Clidinium bromide],0.83 ± 0.32,0.982 ± 0.1,0.917,0.967 ± 0.022

SMILES,glomerular separation [1],glomerular width [2],fraction of imaged embryos annotated as normal kidney [3],pronephric angle neck segment [4]
C[N+]1([O-])[C@@H]2C[C@@H](OC(=O)[C@H](CO)c3ccccc3)C[C@H]1[C@@H]1O[C@@H]12 (stereo partly specified) [Scopolamin-N-oxide hydrobromide],0.883 ± 0.35,1.03 ± 0.018,0.909,0.9285 ± 0.0031
C[N+]1(C)CCOC(O)(c2ccc(-c3ccc(C4(O)C[N+](C)(C)CCO4)cc3)cc2)C1 (stereo unspecified) [Hemicholinium bromide],0.878 ± 0.14,0.95 ± 0.00098,0.917,1 ± 0.1
O=C(NCNC(=O)NC1C(=O)NC(=O)N1CO)NC1C(=O)NC(=O)N1CO (stereo unspecified) [Imidurea],0.876 ± 0.2,1.008 ± 0.01,0.833,1.058 ± 0.0052
C=C1CC[C@@]2(O)[C@H]3Cc4ccc(O)c5c4[C@@]2(CCN3CC2CC2)[C@H]1O5 [Nalmefene hydrochloride],0.938 ± 0.31,1.016 ± 0.01,0.75,1.007 ± 0.0021
COc1cc2c(c(OC)c1OC)-c1ccc(OC)c(=O)cc1[C@@H](NC(C)=O)CC2 [Colchicine],1.2 ± 0.47,0.827 ± 0.047,0.667,1.06 ± 0.044
O[C@@H]1CCCC[C@H]1N1CCC(c2ccccc2)CC1 [L(-)-vesamicol hydrochloride],1.01 ± 0.55,0.955 ± 0.032,0.917,1.01 ± 0.075
CC(=O)NC1CCSC1=O (racemic) [N-Acetyl-DL-homocysteine Thiolactone],0.761 ± 0.24,1.07 ± 0.041,0.917,1 ± 0.066
CC(C)N(CCC(C(N)=O)(c1ccccc1)c1ccccn1)C(C)C (stereo unspecified) [Disopyramide],0.9 ± 0.32,1.09 ± 0.086,0.667,1.05 ± 0.038
CC(C)(C)NCC(O)c1cc(Cl)c(N)c(Cl)c1 (stereo unspecified) [Clenbuterol hydrochloride],1.04 ± 0.33,1.08 ± 0.032,0.75,1 ± 0.067
CC(C)[N+](C)(CCC(C(N)=O)(c1ccccc1)c1ccccc1)C(C)C [Isopropamide iodide],0.996 ± 0.45,1.0283 ± 0.001,0.818,0.983 ± 0.025
c1ccc2c(c1)OCC(C1=NCCN1)O2 (stereo unspecified) [Idazoxan hydrochloride],0.851 ± 0.4,0.99138 ± 0.00087,0.833,1.02 ± 0.021
CC(=O)OC1CN2CCC1CC2 (stereo unspecified) [Aceclidine Hydrochloride],0.978 ± 0.38,1.053 ± 0.01,0.917,0.99 ± 0.044
C=C(C)[C@@H]1[C@H]2OC(=O)[C@@H]1[C@]1(O)C[C@H]3O[C@]34C(=O)O[C@H]2[C@]14C [Picrotoxinin],1.19 ± 0.57,0.973 ± 0.011,0.917,1.01 ± 0.03
CCC1(c2cccc(O)c2)CCCCN(C)C1 (stereo unspecified) [Meptazinol hydrochloride],1.01 ± 0.35,0.967 ± 0.024,0.917,0.984 ± 0.06
CCn1cc(C(=O)O)c(=O)c2cc3c(cc21)OCO3 [Oxolinic acid],0.66 ± 0.37,1.06 ± 0.096,0.583,0.799 ± 0.024
Cc1cccc(C)c1NC1=NCCCS1 [Xylazine],0.757 ± 0.26,0.997 ± 0.018,0.833,0.966 ± 0.057
O=C(CCCN1CCC2(CC1)C(=O)NCN2c1ccccc1)c1ccc(F)cc1 [Spiperone],1.21 ± 0.45,0.978 ± 0.02,0.833,1.06 ± 0.078
CCN(C(C)=O)c1cccc(-c2ccnc3c(C#N)cnn23)c1 [Zaleplon],0.976 ± 0.47,0.943 ± 0.034,0.833,1.03 ± 0.027
C[C@@H]1C[C@@H]([C@H](O)CC2CC(=O)NC(=O)C2)C(=O)[C@@H](C)C1 [Cycloheximide],0.972 ± 0.45,0.604 ± 0.14,0.2,1.73 ± 0.19
C[C@]12CC[C@H](O)C[C@H]1CC[C@@H]1[C@@H]2CC[C@]2(C)[C@@H](C3=CC(=O)OC3)CC[C@]12O [Digitoxigenin],1.38 ± 0.71,1.0869 ± 0.00048,0.667,1.03 ± 0.066
CC(C)c1c(CN(C)C(C)Cc2ccccc2)n(C)n(-c2ccccc2)c1=O (stereo unspecified) [Famprofazone],0.985 ± 0.39,0.985 ± 0.031,0.917,1.084 ± 0.0087
COc1ccc(OC)c(C(O)C(C)N)c1 (stereo unspecified) [Methoxamine hydrochloride],0.886 ± 0.22,0.9725 ± 0.0077,0.75,0.976 ± 0.021
COc1ccc(C(CN(C)C)C2(O)CCCCC2)cc1 (stereo unspecified) [Venlafaxine],0.684 ± 0.13,1.023 ± 0.0059,0.917,0.925 ± 0.013
COc1ccc2c(c1)[C@]13CCCC[C@@H]1[C@H](C2)N(C)CC3 [Dextromethorphan hydrobromide monohydrate],1.03 ± 0.23,0.9098 ± 0.004,0.833,1.04 ± 0.036
O=c1[nH]oc2c1CCNC2 [THIP Hydrochloride],0.923 ± 0.31,1.08 ± 0.012,0.917,0.961 ± 0.03
CC(=O)O[C@H]1C[C@@H]2CC[C@@H]3[C@H](CC[C@@]4(C)[C@H]3C[C@H]([N+]3(C)CCCCC3)[C@@H]4OC(C)=O)[C@@]2(C)C[C@@H]1[N+]1(C)CCCCC1 [Pancuronium bromide],1.23 ± 0.41,0.928 ± 0.13,1,0.955 ± 0.047
CN1C[C@H](C(=O)N[C@]2(C)O[C@@]3(O)[C@@H]4CCCN4C(=O)[C@H](Cc4ccccc4)N3C2=O)C[C@@H]2c3cccc4[nH]cc(c34)C[C@H]21 [Dihydroergotamine tartrate],1.15 ± 0.56,1.0661 ± 0.00016,0.833,0.948 ± 0.015
